Laboratory results as given in the supplement of paper PMC6555819.

How the values were obtained:
Assay in all cases: PBM binding z-score (relative to random genomic background probes); higher = stronger binding; sequences stand for … in GC…GCGATTGACAGCGTAGAATGAAGG
[1] = test system: PPARg:RXRa IVT, anti-PPARg (NR concentration 270 nM, RXRa partner concentration 90 nM)
How it was run: (§1)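 Regression normalization was applied to scanned fluorescence from custom Agilent 4×180K protein-binding microarrays. Before scanning, arrays were incubated 1 h with ligand-free nuclear receptor dimers, and binding was detected with antibodies against each partner (one per run). Binding z-scores use the random background probes as reference.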

[2] = test system: PPARg DBDmut:RXRa IVT, anti-PPARg (DBD mutation: PPARg1 K132A/R137A, NR concentration 270 nM, RXRa partner concentration 90 nM)
How it was run: as §1

[3] = test system: PPARg DBDmut IVT, anti-PPARg (DBD mutation: PPARg1 K132A/R137A, NR concentration 270 nM)
How it was run: as §1

[4] = test system: PPARg homodimer (NR concentration 180 nM)
How it was run: as §1

[5] = test system: PXR homodimer (NR concentration 270 nM)
How it was run: as §1

[6] = test system: RARa:RXR (NR concentration 270 nM, RXRa partner concentration 90 nM)
How it was run: as §1

[7] = test system: RARa homodimer (NR concentration 270 nM)
How it was run: as §1

[8] = test system: RARb:RXRa (NR concentration 270 nM, RXRa partner concentration 90 nM)
How it was run: as §1

[9] = test system: RARb homodimer (NR concentration 270 nM)
How it was run: as §1

[10] = test system: RARg:RXRa (NR concentration 270 nM, RXRa partner concentration 90 nM)
How it was run: as §1

[11] = test system: RARg homodimer (NR concentration 270 nM)
How it was run: as §1

[12] = test system: RXRa DBDmut IVT, anti-RXR (DBD mutation: RXRa K156A/R161A, NR concentration 90 nM)
How it was run: as §1

[13] = test system: RXRa homodimer (NR concentration 180 nM)
How it was run: as §1

[14] = test system: THRa:RXRa (NR concentration 90 nM, RXRa partner concentration 90 nM)
How it was run: as §1

[15] = test system: THRa homodimer (NR concentration 90 nM)
How it was run: as §1

[16] = test system: VDR homodimer (NR concentration 270 nM)
How it was run: as §1

[17] = test system: PXR:RXRa (NR concentration 270 nM, RXRa partner concentration 90 nM)
How it was run: as §1

Sequence | PBM binding z-score [1] | PBM binding z-score [2] | PBM binding z-score [3] | PBM binding z-score [4] | PBM binding z-score [5] | PBM binding z-score [6] | PBM binding z-score [7] | PBM binding z-score [8] | PBM binding z-score [9] | PBM binding z-score [10] | PBM binding z-score [11] | PBM binding z-score [12] | PBM binding z-score [13] | PBM binding z-score [14] | PBM binding z-score [15] | PBM binding z-score [16] | PBM binding z-score [17]
TGTCAATGTTCAAAGGTAACGTAAGTATCCACAC | 1.8 | 1.27 | 0.82 | 0.516 | -0.115 | 0.48 | -0.4 | 1.09 | 0.732 | 0.811 | 0.759 | -0.404 | 0.776 | 1.24 | -0.064 | -0.453 | –
CTCGAAAGGTCATGCTCAGGTGAGTATACCAAAC | 4.89 | 1.38 | 0.849 | 3.71 | 0.752 | 6.85 | 2.27 | – | 5.14 | – | 8.47 | 3.44 | – | 4.72 | 1.61 | 2.44 | 5.91
ATATGTAGGTTAACTGGGGTCATTCAGACTAGGC | 7.34 | 1.81 | 2.42 | 1.95 | 5.25 | 5.93 | 1.61 | 3.55 | 4.28 | 4.95 | 3.7 | 2.76 | 5.82 | – | 3.07 | 5.41 | –
CGTCAAAGGTCAGCAGGTCAGTGAAAGCGACGTG | 5.73 | 1.7 | 1.47 | 7.06 | 0.608 | – | 4.86 | – | 5.42 | – | 8.73 | 2.54 | – | 3.92 | 0.878 | 1.62 | 5.39
CGTCCAAGGTCTAGGTCAGTGAAAGAGACTCGAA | 1.61 | -1.11 | -1.28 | 0.763 | -0.179 | 0.514 | 0.0377 | 2.48 | 2.38 | 1.6 | 2.4 | 0.323 | 0.486 | 1.86 | 0.936 | 0.00097 | –
CGTCAAAGGTCAATGCTAGGTCAGTGAAAGCATT | 6.13 | 2.05 | 0.936 | 5.64 | 1.66 | 6.85 | 2.5 | – | 5.56 | – | 8.73 | 3.76 | – | 4.77 | 1.42 | 2.5 | 5.96
CTCGAAAGGTCGTGCTCAGATGAGTATACCAAAC | 1.25 | 0.625 | 1.37 | 1.3 | 0.152 | – | 0.441 | 3.79 | 2.15 | 4.06 | 3.84 | 1.66 | 4.62 | 2.22 | -0.171 | 1.15 | 2.96
CGTCAAAGGTCAAAGGTCAGTGAAGAGATGACGG | 6.51 | 2.46 | 1.92 | 4.68 | 1.83 | 9.15 | 3.92 | – | 6.09 | – | 9.73 | 4.01 | – | 4.94 | 1.08 | 3.49 | 7.37
CAAACTAGGTCAAAAGGTCAAAGTCCGCTTCCCG | 8.17 | 1.83 | 1.09 | 7.65 | 2.96 | – | 5.47 | – | 6.38 | – | 8.65 | 2.66 | – | 4.48 | 1.87 | 3.77 | 6.71
CGTCCAAGGTCACGGTCAGTGAAAGAGACTCGAA | 5.66 | 1.95 | 0.958 | 4.68 | 0.843 | 6.25 | 2.14 | – | 4.71 | 7.19 | 8.03 | 4.12 | 7.6 | 4.29 | 3.63 | 2.8 | 4.93
CGTCAAAGGTCAGAGAGGTCAGTGAATGCCGAGT | 5.36 | 0.83 | 0.0737 | 5.81 | 12.3 | – | 5.86 | – | 6.19 | – | 9.03 | 3.48 | – | 4.37 | 1.6 | 5.19 | 6.7
AGTCAAAGGTCATCTAGGTAACGTAAGATATGCT | 6.77 | 2.25 | 1.94 | 3.75 | 1.34 | 6.03 | 2.2 | – | 5.29 | – | 7.77 | 3.31 | – | 4.7 | 1.42 | 2.52 | 5.44
CGTCCAAGGTCATAGGAGGTCAATGAAGACAGAT | 5.13 | 0.774 | 0.632 | 4.29 | 6.06 | 6.16 | 1.49 | – | 5.71 | 6.94 | 7.28 | 3.99 | 7.15 | – | 3.89 | 4.97 | 7.13
CAAAATAGGTCACCGGAAGGTCAAAGTCCGCATG | 8.01 | 1.87 | 1.44 | 8.87 | 1.96 | 8.2 | 4.27 | – | 5.89 | – | 8.46 | 2.03 | – | 4.65 | 1.82 | 3.41 | 6.56
